SARS PLpro yeast – blocks SARS-CoV papain-like protease in a yeast assay | S. cerevisiae expressing SARS-CoV PLpro, growth rescue | Potency, µM (highest dose often 32.9 µM), without a hit: top-dose activity, positive = growth rescue, hits mostly activators | 330,000 compounds, 0.19% hits | AID 485353; also: potency is read from the fitted curve at half-maximal effect; 0% is about no effect; nearly all actives have a fitted effect of over 55% in size
TbPYK inhibitor – inhibitors of Trypanosoma brucei pyruvate kinase | Q57TT1 | TbPYK enzyme, Kinase-Glo Plus ATP luminescence, 45 min | Potency, µM (highest dose often 76.8 µM), inactives show top-dose activity, negative = inhibition, hits mostly inhibitors | 410,000 compounds, 0.12% hits | AID 624173; active = well fitted curve in the direction sought with a large enough effect; inconclusive = small, poorly fitted or top-dose-only effect, or another doubt; inactive = no such curve, though single readings can be large; an effect the other way counts as inactive or inconclusive; also: potency is read from the fitted curve at half-maximal effect; % is scaled to controls: 0 for no effect and ±100 for the full control effect; nearly all actives have a fitted effect of over 50% in size
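Glycolytic pyruvate kinase of T. brucei was incubated with substrate, test compound and 130 uM ADP for 45 minutes at room temperature. Luminescent Kinase-Glo Plus signal was measured after 10 minutes.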
Shiga toxin inh – inhibitors of Shiga toxin in Vero cells. Vero cells, Shiga toxin protein synthesis inhibition reporter. inhibition, % at 38.7 µM. 290,000 compounds, 9.2% hits. AID 2315; in the data active = inhibition mostly above about 28%, no sharp cut-off; inactive = mostly below about 43%; also: 0% is about no effect
Cycloheximide cs – affects cycloheximide protein synthesis inhibition readout, counter-screen | cell reporter, cycloheximide protein synthesis inhibition counterscreen | max response, % | 300,000 compounds, 12% hits | AID 2314; in the data active = max response mostly above about 13%, no sharp cut-off; inactive = mostly below about 14%; also: read at 38.3 µM for the half of the compounds with a filed dose; 0% is about no effect
NS1 function inh – influenza NS1 inhibition; Potency, µM (doses to about 46.1 µM), for the others: at the highest dose activity, positive = more growth; 270,000 compounds, 0.4% hits; AID 2326; also: potency is read from the fitted curve at half-maximal effect; actives are rising curves; nearly all actives have a fitted effect of over 50% in size
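In this qHTS, NS1 from influenza A is expressed in budding yeast, where it slows growth. Cells are switched from glucose to 2% galactose medium (pH 6.0, -URA), treated with compound, and growth recovery is read at OD600.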
LmPK inhibitor – blocks Leishmania mexicana pyruvate kinase activity. Q27686. purified LmPK, Kinase-Glo ATP luminescence, 1 h. 290,000 compounds, 0.37% hits. Potency, µM (titrated, usually from 57.5 µM), for inactives: at the top dose activity change, negative = inhibition, usual class: inhibitors; active = well fitted curve in the direction sought with a large enough effect; inconclusive = small, poorly fitted or top-dose-only effect, or another doubt; inactive = no such curve, though single readings can be large; an effect the other way counts as inactive or inconclusive; also: potency is read from the fitted curve at half-maximal effect; % is scaled to controls: 0 for no effect and ±100 for the full control effect
Target sequence (Q27686 whole entry, looked up): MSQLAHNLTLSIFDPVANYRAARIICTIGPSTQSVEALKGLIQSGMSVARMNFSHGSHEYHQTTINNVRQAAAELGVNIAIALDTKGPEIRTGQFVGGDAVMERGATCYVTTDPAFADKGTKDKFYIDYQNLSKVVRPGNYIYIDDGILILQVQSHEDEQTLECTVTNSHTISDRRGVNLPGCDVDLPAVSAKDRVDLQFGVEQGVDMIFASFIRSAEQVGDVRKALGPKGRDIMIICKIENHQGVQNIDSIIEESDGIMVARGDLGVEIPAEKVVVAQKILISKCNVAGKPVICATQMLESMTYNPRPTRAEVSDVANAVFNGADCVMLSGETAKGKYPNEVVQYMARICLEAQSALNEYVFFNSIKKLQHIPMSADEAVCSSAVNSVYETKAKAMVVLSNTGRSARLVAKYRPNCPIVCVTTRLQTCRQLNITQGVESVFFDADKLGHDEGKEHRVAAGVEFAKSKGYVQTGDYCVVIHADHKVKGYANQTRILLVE
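qHTS format; LmPK 0.1 nM; substrates PEP 0.5 mM and ADP 0.1 mM. One-hour room-temperature incubation, then coupled luciferase luminescence; 0.5 nM enzyme wells mark activation.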
Active calls of the source: *; ? = inconclusive; . = not tested or not shown; ! = not active in a repeat. Shown is part of a subset that was picked to be rich in hits. Unless noted, calls follow the shape of the full dose curve.

SMILES	SARS PLpro yeast	TbPYK inhibitor	Shiga toxin inh	Cycloheximide cs	NS1 function inh	LmPK inhibitor
Cc1cccc2c1N(Cc1ccccc1OCCC(C)C)C(=O)C2=O	.	3.0%	.	.	.	.
O=C1c2ccccc2C(=O)C1(c1ccccc1)N1CCN(c2cccc(C(F)(F)F)c2)CC1	.	-4.2%	.	.	.	.
Cc1ccnc2nc(C(=O)OCC(=O)NCc3cccc(Cl)c3)nn12	2.2%	-0.3%	.	.	.	.
COc1ccccc1C1CC(c2cccs2)=Nc2ccccc2S1 (centres undefined)	-3.9%	-5.5%	96.6*	69.7*	-14.7%	-4.5%
CC(C)NC(=O)C1Cc2c(-c3ccc4c(c3)OCO4)ccnc2O1 (centres undefined)	.	-5.5%	.	.	.	.
Cc1ccc(C(C(=O)NCc2ccco2)N(C(=O)CNC(=O)c2cccs2)c2c(C)cccc2C)cc1 (centres undefined)	5.9%	-2.6%	-5.5	6.5	17.1%	5.1%
CC(/C=N/NC(=O)c1ccccc1F)=C\c1ccccc1	-11.5%	8.1%	107.1*	47.1*	-14.5%	-1.6%
O=C(Nc1ccc(Br)cc1)N1CCc2ccccc2C1	-11.4%	0.7%	125.5*	52.6*	-32.0%	0.2%
C(=C\c1ccncc1)/c1ccncc1	-1.4%	1.8%	-0.6	-1.7	-1.8%	-1.9%
Cc1nnc(SCc2ccc(F)cc2Cl)s1	-0.6%	-1.0%	68.5*	41.4*	-11.9%	-5.8%
N#Cc1ccccc1OCC(=O)N1CCN(C(=O)c2ccco2)CC1	12.9%	-3.3%	-3.5	-3.8	-9.2%	0.1%
COc1ccc(S(=O)(=O)NCC(c2ccc(N(C)C)cc2)N2CCc3ccccc32)cc1F (centres undefined)	.	-7.9%	.	.	.	.
CCNc1nc(N)nc(Oc2ccc(OCC(=O)OC)nn2)n1	.	2.6%	.	.	.	.
COc1ccc(-c2noc(CCc3ccccc3)n2)cc1	-2.4%	0.0%	88.1*	22.9*	-7.6%	-1.1%
O=c1c2ccccc2nc(/C=C/c2cccc3ccccc23)n1-c1ccc(F)cc1F	.	1.3%	.	.	.	.
Brc1ccc(-c2csc(N3CCCCCC3)n2)cc1	-3.0%	-8.8%	4.4	8.6*	20.4%	-7.6%
O=C(CSc1nc(=O)n(Cc2ccco2)c2c1CCC2)NCc1ccc(Cl)cc1	.	-4.7%	.	.	.	.
COc1ccccc1CNC(=O)[C@H](C)NC(=O)C1CCN(C(=O)[C@@H](N)CCSC)CC1	2.7%	4.1%	7.1	-2.3	-4.7%	-4.4%
C=CCOC(=O)/C(=C/c1cccnc1)NC(=O)c1ccccc1	0.3%	-12.8%	-7.4	4.3	10.4%	1.3%
COc1cccc(C(=O)Nn2cnnc2)c1	0.6%	3.4%	34.3	11.1*	1.7%	2.6%
Cc1occc1C(=O)NNC(=O)c1ccc(F)cc1	-3.9%	-4.8%	4.8	8.9	4.2%	-0.1%
N/C(=N\OC(=O)c1ccc(=O)n(Cc2ccccc2)c1)c1ccccn1	-1.8%	0.6%	63.5*	30.3*	-2.9%	-4.3%
CSc1nnc(NC(=O)c2ccco2)s1	-6.5%	-7.1%	.	16.2*	-43.2%	0.2%
CCN1/C(=C\C(=S)Nc2ccccc2)Sc2ccccc21	-2.1%	-20.4%	56.3*	30.8*	3.1%	-1.1%
Cc1c(Cl)cccc1NC(=S)NCCc1ccc(Cl)cc1	-3.7%	-3.7%	48.3	23.9	-102.5%	0.3%
SMILES	SARS PLpro yeast	TbPYK inhibitor	Shiga toxin inh	Cycloheximide cs	NS1 function inh	LmPK inhibitor
N/C(=N\OC(=O)/C=C/c1ccccc1)c1ccncc1	-7.4%	-2.7%	70.7*	21.4*	.	-1.1%
CN(C)S(=O)(=O)c1ccc(C(=O)OCC(=O)NCc2ccco2)cc1	-8.3%	3.0%	-11.1	-1.1	.	2.7%
COc1ccccc1NC(=S)NNC(=O)c1ccccc1Br	10.7%	-21.4%	88.0*	26.8*	-16.3%	-4.4%
Cc1ccc(/C=N/N2CCN(c3ccccn3)CC2)o1	-1.3%	-4.7%	75.0*	34.6*	1.5%	-20.3%
CC(OC(=O)Cn1ccccc1=O)C(=O)Nc1cc(Cl)cc(Cl)c1 (centres undefined)	-3.1%	7.8%	.	.	.	.
CN1CCN(C(=O)C2CCCCC2)CC1	.	1.4%	.	.	.	.
Cc1ccc(SCCC(=O)N(C)C)cc1	0.5%	7.6%	22.9	17.0*	?	-11.7%
CN/N=C(\Cc1nc2ccccc2[nH]1)c1ccc([N+](=O)[O-])cc1	-6.0%	9.9%	57.4*	32.4*	0.0%	-5.8%
Cc1cccc(N2C(=O)CS(=O)(=O)C23C(=O)N(Cc2c(F)cccc2Cl)c2ccccc23)c1 (centres undefined)	.	-7.2%	.	.	.	.
O=C(O)CCCCCNC(=O)Nc1ccc2c(c1)OCCO2	0.2%	3.6%	30.4	15.5	4.8%	2.1%
O=C(Nc1ccccc1Cl)c1ccc2nccnc2c1	11.0%	-3.2%	66.8*	24.9*	-3.1%	-11.0%
Cc1cccc(S(=O)(=O)NC(=O)C2(C)CCN2C(=O)c2c(C)noc2C)c1 (centres undefined)	.	-2.5%	.	.	.	.
Cc1ccc(-c2nc3ccccn3c2NCc2ccc3c(c2)OCO3)cc1	-22.1%	0.4%	54.2*	45.0*	-122.2%	-28.8%
Cc1cc2c(s1)c(C=O)c(C(=O)NCc1ccccc1F)n2C	6.4%	.	.	.	.	.
COc1ccc(CCC(=O)Nc2ccc(-c3noc(-c4ccc(OC)c(OC)c4)n3)cc2)cc1	0.9%	-7.3%	13.6	10.6	-4.6%	5.0%
CCc1ccc2[nH]c(C(=O)Nc3ccc(F)cc3Br)cc2c1	1.6%	-17.7%	19.2	6.5	-1.4%	-2.0%
N#Cc1cnn(-c2nc(SCc3ccccc3)nc3sc4c(c23)CCCC4)c1N	0.3%	5.3%	-12.8	-2.1	7.9%	14.6%
Cc1cccc(C(=O)OCC(=O)NC(=O)NC2CCCCC2)c1	.	-7.2%	.	.	.	.
Cc1ccc(/C=N/N2CCN(Cc3ccccc3)CC2)s1	13.6%	1.8%	70.0*	50.6*	?	0.5%
CC(=O)N1c2ccccc2C2(O)N=C(C)SC12 (centres undefined)	-19.5%	12.6µM*	35.4	12.4*	-3.0%	16.6%
CC(C)C[C@H]1COc2cc(N(C)CCO)ccc2S(=O)(=O)N1	.	9.2%	.	.	.	.
CCCOc1ccc(C(=O)CCC(=O)OCC(=O)N2CC(=O)Nc3ccccc32)cc1	-5.4%	3.2%	-7.1	32.5*	3.7%	7.7%
CCOC(=O)c1cccc(NC(=O)c2cc3sccc3n2C)c1	-6.5%	-1.6%	45.5*	39.4*	2.3%	1.5%
CN1C(=O)c2cccc3c(S(=O)(=O)Nc4cccc(C(=O)O)c4)ccc1c23	.	-15.2%	.	.	.	.
O=C(CCc1ccc(S(=O)(=O)NC2CCCCC2)cc1)NCc1ccc(Cl)cc1	3.4%	-4.5%	8.6	-1.2	-1.4%	3.5%
O=C(COc1cc(Cl)ccc1Cl)Nc1nnc(C2CC2)s1	0.8%	-14.4%	-2.1	0.9	-2.4%	-16.4%

Screening results (PubChem BioAssay)
